According to the supplement of paper PMC10849652:
The full data set covers some 7,900 targets. This sample favours those with a hit. About 0.6% of all pairs of compound and target were hits. Values without a mark were called inactive.

Key:
Assay in all cases: log2 fold change, soluble protein after heating vs DMSO (PISA); higher = thermal stabilisation; K562 cells, 10 uM, 30 min; active = over 0.2 and 3.5 SD of the protein, either way, in both replicates (recomputed)
[1] = compound: CC[C@@H]1C(=O)N(C)c2cnc(Nc3ccc(C(=O)NC4CCN(C)CC4)cc3OC)nc2N1C1CCCC1
Outline: (§1)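 Thermal stability values are relative to control samples and come from duplicates. They are expressed as log2 fold changes. For measurement, K562 cells (2×10^6 cells/mL) received 10 μM compound for 30 min, and aliquots were heated for 3 min over 48°C-58°C, pooled, and extracted at 4°C in PBS with 0.5% NP-40. Soluble protein, the supernatant after 21,000xg for 90 min, was quantified by TMTpro 16plex LC-MS/MS with equalised channel sums.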

volasertib = compound: CC[C@@H]1C(=O)N(C)c2cnc(Nc3ccc(C(=O)N[C@H]4CC[C@H](N5CCN(CC6CC6)CC5)CC4)cc3OC)nc2N1C(C)C [volasertib]
Outline: as §1

[2] = compound: CC[C@H](C)N1C=C(C2=C(C=C(C=C21)C3=CN=C(C=C3)N4CCNCC4)C(=O)NCC5=C(C=C(NC5=O)C)C)C
Outline: as §1

epoxomicin = compound: CC[C@H](C)[C@@H](C(=O)N[C@@H]([C@@H](C)O)C(=O)N[C@@H](CC(C)C)C(=O)[C@]1(CO1)C)NC(=O)[C@H]([C@@H](C)CC)N(C)C(=O)C [epoxomicin]
Outline: as §1

[3] = compound: CCn1c(C(=O)N(C2CC2)C2CC2)cc2c3c(ncn3C)c(Nc3cc(C)n(C)n3)nc21
Outline: as §1

[4] = compound: CCn1cc(-c2ccnc3[nH]c(-c4cccc(CN(C)C)c4)cc23)c(-c2ccc(NC(=O)N(C)C)cc2)n1
Outline: as §1

[5] = compound: CN(C)CC(=O)Nc1ccc2[nH]c(=O)c3ccccc3c2c1
Outline: as §1

rosiglitazone = compound: CN(CCOC1=CC=C(C=C1)C[C@H]2C(=O)NC(=O)S2)C3=CC=CC=N3 (racemic) [rosiglitazone]
Outline: as §1

[6] = compound: CN1C2=C(C3=C1C(=O)N(N=C3)CC4=CC(=CC=C4)N)SC(=C2)S(=O)C
Outline: as §1

[7] = compound: CN1CCC(CNc2ccc3ncc(-c4cccc(OC(F)(F)F)c4)n3n2)CC1
Outline: as §1

Chain of UniProt Q9NQG6 (Q9NQG6 whole entry, looked up): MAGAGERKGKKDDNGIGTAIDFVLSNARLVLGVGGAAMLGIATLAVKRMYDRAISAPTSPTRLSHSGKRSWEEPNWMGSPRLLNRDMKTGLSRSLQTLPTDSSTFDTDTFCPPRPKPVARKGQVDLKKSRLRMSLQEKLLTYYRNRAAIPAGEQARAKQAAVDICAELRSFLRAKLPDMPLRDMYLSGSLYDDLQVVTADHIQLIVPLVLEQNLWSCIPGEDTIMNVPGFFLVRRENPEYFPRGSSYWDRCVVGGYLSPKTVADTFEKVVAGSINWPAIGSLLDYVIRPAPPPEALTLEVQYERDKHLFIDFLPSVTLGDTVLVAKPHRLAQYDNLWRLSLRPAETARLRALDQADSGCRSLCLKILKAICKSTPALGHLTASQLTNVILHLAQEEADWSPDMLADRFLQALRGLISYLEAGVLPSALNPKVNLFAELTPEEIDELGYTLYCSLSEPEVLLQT
Chain of UniProt Q4G0J3 (Q4G0J3 whole entry, looked up): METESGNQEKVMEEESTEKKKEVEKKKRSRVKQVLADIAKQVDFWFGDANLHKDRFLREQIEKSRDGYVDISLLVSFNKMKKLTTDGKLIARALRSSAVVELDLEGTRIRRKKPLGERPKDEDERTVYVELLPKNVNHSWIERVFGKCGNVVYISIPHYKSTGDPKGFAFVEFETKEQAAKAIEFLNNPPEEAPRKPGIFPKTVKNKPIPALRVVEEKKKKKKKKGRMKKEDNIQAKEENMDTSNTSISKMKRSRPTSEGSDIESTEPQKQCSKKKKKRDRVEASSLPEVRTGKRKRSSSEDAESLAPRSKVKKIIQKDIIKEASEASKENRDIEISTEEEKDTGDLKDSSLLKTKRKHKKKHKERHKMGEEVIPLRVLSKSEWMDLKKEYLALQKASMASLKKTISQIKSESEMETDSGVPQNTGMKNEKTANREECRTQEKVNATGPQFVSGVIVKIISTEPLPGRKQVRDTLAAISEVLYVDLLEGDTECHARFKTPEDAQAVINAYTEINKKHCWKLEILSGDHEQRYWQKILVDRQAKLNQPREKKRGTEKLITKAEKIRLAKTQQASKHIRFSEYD
Chain of UniProt Q96A72 (Q96A72 whole entry, looked up): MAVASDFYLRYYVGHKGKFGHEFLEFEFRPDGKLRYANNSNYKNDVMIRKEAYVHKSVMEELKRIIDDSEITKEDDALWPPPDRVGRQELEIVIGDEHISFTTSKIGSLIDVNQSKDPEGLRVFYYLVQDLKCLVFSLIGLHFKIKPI
Chain of UniProt Q9H6V9 (Q9H6V9 whole entry, looked up): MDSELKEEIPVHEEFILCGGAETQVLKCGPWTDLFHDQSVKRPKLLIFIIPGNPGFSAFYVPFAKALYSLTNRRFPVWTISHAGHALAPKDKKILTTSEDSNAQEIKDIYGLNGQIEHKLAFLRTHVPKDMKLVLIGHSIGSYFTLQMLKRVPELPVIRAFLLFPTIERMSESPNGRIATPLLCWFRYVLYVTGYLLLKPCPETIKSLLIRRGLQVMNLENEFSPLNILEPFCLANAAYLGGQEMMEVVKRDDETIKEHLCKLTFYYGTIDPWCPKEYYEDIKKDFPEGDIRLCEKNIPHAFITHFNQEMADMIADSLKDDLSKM
Chain of UniProt Q8WV07 (Q8WV07 whole entry, looked up): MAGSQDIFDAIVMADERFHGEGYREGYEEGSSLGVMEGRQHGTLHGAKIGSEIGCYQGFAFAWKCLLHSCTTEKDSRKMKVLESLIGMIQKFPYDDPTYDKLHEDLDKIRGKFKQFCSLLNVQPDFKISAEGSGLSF
Chain of UniProt Q13418 (Q13418 whole entry, looked up): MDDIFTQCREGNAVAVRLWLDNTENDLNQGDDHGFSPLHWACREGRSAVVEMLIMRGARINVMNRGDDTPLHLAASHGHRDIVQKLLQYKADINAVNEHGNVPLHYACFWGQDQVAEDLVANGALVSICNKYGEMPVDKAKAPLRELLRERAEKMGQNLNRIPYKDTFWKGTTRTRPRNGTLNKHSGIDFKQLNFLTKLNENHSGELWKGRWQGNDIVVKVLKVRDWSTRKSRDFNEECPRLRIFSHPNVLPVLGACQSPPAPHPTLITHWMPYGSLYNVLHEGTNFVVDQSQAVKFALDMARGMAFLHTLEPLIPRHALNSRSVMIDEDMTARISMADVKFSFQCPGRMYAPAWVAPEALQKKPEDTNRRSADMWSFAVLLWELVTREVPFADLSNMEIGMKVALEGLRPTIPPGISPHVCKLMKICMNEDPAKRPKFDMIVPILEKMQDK
Chain of UniProt Q32MZ4 (Q32MZ4 whole entry, looked up): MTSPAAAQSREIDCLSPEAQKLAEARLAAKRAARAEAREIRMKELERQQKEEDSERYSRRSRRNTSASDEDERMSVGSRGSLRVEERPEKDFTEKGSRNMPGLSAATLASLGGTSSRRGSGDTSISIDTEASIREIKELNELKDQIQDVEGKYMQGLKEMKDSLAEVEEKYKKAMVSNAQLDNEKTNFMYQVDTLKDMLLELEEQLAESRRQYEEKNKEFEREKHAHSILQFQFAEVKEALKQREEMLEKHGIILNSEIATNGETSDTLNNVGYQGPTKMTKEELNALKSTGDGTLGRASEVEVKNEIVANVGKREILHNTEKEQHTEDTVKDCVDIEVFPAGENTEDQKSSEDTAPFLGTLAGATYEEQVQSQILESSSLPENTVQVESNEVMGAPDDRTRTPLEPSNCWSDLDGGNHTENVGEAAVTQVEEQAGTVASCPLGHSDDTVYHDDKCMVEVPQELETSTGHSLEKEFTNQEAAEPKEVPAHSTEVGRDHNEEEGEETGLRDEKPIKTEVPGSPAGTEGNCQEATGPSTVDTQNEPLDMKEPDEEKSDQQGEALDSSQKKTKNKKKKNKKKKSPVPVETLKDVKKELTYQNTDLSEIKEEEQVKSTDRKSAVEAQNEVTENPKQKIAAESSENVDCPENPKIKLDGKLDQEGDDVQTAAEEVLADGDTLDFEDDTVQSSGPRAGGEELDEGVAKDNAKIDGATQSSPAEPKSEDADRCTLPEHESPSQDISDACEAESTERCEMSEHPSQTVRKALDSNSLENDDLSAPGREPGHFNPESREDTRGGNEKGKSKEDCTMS
Chain of UniProt Q9NYL2 (Q9NYL2 whole entry, looked up): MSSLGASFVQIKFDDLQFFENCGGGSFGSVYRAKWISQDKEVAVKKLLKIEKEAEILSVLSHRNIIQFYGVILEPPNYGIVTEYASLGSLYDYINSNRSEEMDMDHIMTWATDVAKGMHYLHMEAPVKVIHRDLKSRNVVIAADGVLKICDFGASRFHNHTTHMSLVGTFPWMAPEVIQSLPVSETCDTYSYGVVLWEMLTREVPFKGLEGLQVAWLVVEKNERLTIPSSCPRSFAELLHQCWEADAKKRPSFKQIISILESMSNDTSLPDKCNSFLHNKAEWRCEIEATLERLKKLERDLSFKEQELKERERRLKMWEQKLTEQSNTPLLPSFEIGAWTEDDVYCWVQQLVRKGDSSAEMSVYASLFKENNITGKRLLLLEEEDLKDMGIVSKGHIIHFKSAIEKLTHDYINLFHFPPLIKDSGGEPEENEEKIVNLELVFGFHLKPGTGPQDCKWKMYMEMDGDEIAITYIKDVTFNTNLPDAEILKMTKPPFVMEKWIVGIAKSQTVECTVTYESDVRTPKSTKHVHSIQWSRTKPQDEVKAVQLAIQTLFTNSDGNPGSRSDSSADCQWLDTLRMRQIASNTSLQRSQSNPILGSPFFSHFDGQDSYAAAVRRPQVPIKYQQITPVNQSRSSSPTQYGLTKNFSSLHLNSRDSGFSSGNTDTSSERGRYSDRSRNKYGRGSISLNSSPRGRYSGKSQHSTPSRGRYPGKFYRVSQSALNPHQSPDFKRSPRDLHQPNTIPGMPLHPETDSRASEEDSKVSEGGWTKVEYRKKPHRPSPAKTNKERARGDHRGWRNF
Chain of UniProt Q9HCC0 (Q9HCC0 whole entry, looked up): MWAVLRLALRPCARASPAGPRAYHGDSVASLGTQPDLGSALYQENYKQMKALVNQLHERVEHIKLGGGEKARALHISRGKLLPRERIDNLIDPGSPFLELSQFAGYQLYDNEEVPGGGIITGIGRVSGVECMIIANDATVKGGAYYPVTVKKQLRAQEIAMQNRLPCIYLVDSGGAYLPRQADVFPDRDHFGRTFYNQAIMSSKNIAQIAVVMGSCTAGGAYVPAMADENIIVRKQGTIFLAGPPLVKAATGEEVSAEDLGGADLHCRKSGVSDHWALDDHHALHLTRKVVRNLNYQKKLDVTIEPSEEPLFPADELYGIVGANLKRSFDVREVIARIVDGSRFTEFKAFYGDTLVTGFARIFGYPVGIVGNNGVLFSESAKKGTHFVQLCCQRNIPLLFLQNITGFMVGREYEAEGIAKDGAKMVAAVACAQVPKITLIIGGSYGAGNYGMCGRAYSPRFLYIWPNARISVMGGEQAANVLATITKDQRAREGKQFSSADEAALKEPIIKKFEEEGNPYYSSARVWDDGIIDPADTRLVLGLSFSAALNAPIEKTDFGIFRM
Chain of UniProt P07948 (P07948 whole entry, looked up): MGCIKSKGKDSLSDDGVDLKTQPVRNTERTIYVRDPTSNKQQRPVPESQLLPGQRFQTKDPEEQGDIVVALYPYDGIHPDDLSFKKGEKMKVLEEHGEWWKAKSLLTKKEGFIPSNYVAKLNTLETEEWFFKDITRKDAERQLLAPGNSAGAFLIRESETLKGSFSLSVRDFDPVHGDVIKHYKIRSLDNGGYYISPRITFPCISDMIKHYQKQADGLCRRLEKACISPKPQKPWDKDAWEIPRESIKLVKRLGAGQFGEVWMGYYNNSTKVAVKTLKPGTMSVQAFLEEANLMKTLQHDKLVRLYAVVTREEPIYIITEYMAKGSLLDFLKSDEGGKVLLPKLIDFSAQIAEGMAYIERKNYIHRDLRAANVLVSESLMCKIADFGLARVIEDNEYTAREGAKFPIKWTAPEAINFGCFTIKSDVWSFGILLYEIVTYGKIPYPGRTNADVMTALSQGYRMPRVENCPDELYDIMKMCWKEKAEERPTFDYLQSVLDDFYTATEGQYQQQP

Row | Target | log2 fold change [1] | log2 fold change (volasertib) | log2 fold change [2] | log2 fold change (epoxomicin) | log2 fold change [3] | log2 fold change [4] | log2 fold change [5] | log2 fold change (rosiglitazone) | log2 fold change [6] | log2 fold change [7]
1 | KDM3B (UniProt Q7LBC6) | -0.164 | -0.349 (active) | 0.06 | 0.061 | -0.024 | 0.001 | 0.043 | 0.048 | -0.049 | -0.071
2 | LDAH isoform 2 (UniProt Q9H6V9) | -0.062 | -0.374 (active) | 0.007 | -0.052 | -0.011 | -0.148 | 0.049 | -0.031 | -0.137 | -0.688 (active)
3 | MAP3K20 (UniProt Q9NYL2) | 0.038 | -0.026 | 0.08 | 0.008 | 0.011 | -0.016 | -0.02 | 0.035 | 0.126 | -0.12
4 | MAGOHB (UniProt Q96A72) | -0.046 | -0.096 | 0.014 | 0.007 | -0.041 | 0.003 | 0.013 | 0.017 | -0.039 | 0.023
5 | KIF3A (UniProt Q9Y496) | 0.036 | -0.039 | -0.187 | 0.068 | -0.004 | -0.093 | 0.032 | 0.174 | -0.023 | -0.162
6 | MIEF1 (UniProt Q9NQG6) | -0.053 | -0.098 | 0.031 | 0.073 | 0.019 | 0.019 | 0.054 | 0.041 | -0.018 | -0.546 (active)
7 | LRRFIP1 (UniProt Q32MZ4) | 0.06 | 0.099 | -0.075 | -0.019 | 0.019 | 0.028 | -0.004 | -0.007 | 0.011 | 0.013
8 | MAP2K7 isoform 4 (UniProt O14733) | -0.026 | -0.005 | 0.022 | 0.07 | 0.017 | -0.086 | -0.017 | 0.033 | -0.065 | -0.15
9 | ILF2 (UniProt Q12905) | 0.277 | 0.281 | 0.029 | -0.186 | -0.018 | 0.2 | -0.053 | -0.099 | 0.16 | 0.352
10 | LTO1 (UniProt Q8WV07) | -0.018 | 0.322 | 0.058 | 0.063 | -0.008 | -0.029 | -0.312 (active) | 0.013 | -0.105 | 0.035
11 | LARP7 isoform 3 (UniProt Q4G0J3) | -0.047 | -0.155 | 0.051 | -0.081 | 0.034 | -0.032 | 0.064 | 0.003 | 0.014 | -0.075
12 | MCCC2 (UniProt Q9HCC0) | 0.003 | 0.038 | -0.032 | -0.018 | -0.007 | -0.013 | 0.003 | 0.012 | -0.031 | 0.027
13 | MFF (UniProt Q9GZY8) | -0.007 | 0 | -0.046 | 0.037 | 0 | 0.043 | -0.031 | 0.035 | 0.031 | -0.386 (active)
14 | LYN (UniProt P07948) | -0.016 | -0.023 | 0.033 | 0.039 | 0.037 | -0.095 | -0.024 | -0.009 | 0.144 | -0.03
15 | ILK (UniProt Q13418) | 0.033 | 0.064 | 0.035 | -0.04 | -0.037 | -0.052 | -0.006 | 0.051 | 0.125 | -0.191
